VLA-4 inh: inhibition in a human VLA-4 binding assay | AID 2557 | inhibition, % (about 7 µM as worked out from the volumes in the protocol) | 330,000 tested, 0.2% active | VLA-4 expressing cells, ligand binding flow cytometry; in the data active = inhibition above about 50%
Target sequence (P13612 whole entry, looked up): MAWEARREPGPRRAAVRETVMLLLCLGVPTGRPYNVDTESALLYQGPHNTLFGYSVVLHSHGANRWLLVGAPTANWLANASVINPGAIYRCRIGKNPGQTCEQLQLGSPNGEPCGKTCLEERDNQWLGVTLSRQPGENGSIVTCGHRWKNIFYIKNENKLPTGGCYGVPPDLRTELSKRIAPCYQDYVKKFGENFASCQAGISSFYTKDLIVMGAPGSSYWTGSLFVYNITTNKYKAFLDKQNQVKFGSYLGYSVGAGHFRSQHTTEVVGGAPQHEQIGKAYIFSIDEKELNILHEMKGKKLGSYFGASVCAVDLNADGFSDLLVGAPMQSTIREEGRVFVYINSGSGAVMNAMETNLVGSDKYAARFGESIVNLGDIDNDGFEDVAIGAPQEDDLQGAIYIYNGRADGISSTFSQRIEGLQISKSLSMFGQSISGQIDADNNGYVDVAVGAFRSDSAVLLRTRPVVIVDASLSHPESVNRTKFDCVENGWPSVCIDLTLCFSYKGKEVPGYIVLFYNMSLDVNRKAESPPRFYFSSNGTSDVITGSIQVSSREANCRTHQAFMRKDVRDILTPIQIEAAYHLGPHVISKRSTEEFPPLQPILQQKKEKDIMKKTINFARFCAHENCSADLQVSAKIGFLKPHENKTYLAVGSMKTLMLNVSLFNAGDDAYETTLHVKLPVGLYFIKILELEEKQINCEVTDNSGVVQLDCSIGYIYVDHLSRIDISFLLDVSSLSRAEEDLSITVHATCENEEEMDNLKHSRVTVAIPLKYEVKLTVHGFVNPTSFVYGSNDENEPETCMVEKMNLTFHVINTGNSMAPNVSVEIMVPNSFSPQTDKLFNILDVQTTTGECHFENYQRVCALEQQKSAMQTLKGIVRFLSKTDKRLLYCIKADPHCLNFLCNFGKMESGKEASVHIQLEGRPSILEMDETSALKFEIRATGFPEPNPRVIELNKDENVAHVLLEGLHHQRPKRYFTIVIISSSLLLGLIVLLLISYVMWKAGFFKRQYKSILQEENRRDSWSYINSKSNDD
RPL19A TOR yeast: alters RPL19A-GFP fluorescence in TOR pathway yeast screen | S. cerevisiae RPL19A-GFP strain, flow cytometry, 3 h; stronger effect = lower value | percent response vs DMSO, % at 10 µM | 330,000 tested, 0.3% active | AID 2025;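 active = percent response vs DMSO below 50%; inconclusive = fewer than 70 events counted for the yeast strain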;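 also: median channel GFP fluorescence of the barcoded RPL19A-GFP strain; ratio of sample median GFP to plate DMSO average so 100% = DMSO; lower means less RPL19A-GFP as with rapamycin TOR inhibition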
LAP4 TOR yeast: yeast TOR pathway LAP4-GFP modulation | S. cerevisiae LAP4-GFP multiplex, flow cytometry GFP, 3 h; median GFP as percent of DMSO wells | GFP response vs DMSO, % at 10 µM | 320,000 tested, 0.34% active | AID 2023;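 active = GFP response vs DMSO above a set limit, about the screen mean plus 3 SD, cut at about 150% in these data; inconclusive = under 70 cell events counted for the yeast strain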
CIT2 TOR yeast: alters CIT2-GFP fluorescence in TOR pathway yeast screen; 320,000 tested, 0.065% active; GFP response vs DMSO, % at 10 µM; S. cerevisiae CIT2-GFP strain, flow cytometry, 3 h; 100 means same as DMSO wells;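 active = GFP response relative to DMSO above a set limit, near the screen mean plus 3 SD, cut at about 150% in these data; inconclusive = Fewer than 70 cells measured for a yeast strain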;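 also: ratio of well median GFP fluorescence to mean of DMSO wells on the plate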
MEP2 TOR yeast: modulators of TOR pathway MEP2-GFP in S. cerevisiae; S. cerevisiae MEP2-GFP strain, flow cytometry GFP, 3 h; 100% = DMSO control level; GFP response vs DMSO, % at 10 µM; 330,000 tested, 0.51% active; AID 2016;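 active = GFP response versus DMSO above a set limit, roughly screen mean plus 3 SD, cut at about 180% in these data; inconclusive = fewer than 70 cells counted for a yeast strain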;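 also: median GFP fluorescence of the barcode-gated MEP2-GFP cells per well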
AGP1 TOR yeast: yeast TOR pathway AGP1-GFP modulation | S. cerevisiae AGP1-GFP multiplex flow cytometry, 3 h; GFP as percent of DMSO wells | GFP response vs DMSO, % at 10 µM | 320,000 tested, 0.02% active | AID 2066;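 active = GFP response relative to DMSO above a set limit, near screen average plus 3 SD, cut at about 150% in these data; inconclusive = fewer than 70 cells counted for the yeast strain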;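 also: median GFP channel fluorescence of the gated AGP1 strain per well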
The depositor's hits bear a star; ? = inconclusive; · = no result shown; [ ] = dose if it differs, or a comment. Shown are actives, neighbours in structure and some others; about 1.1% of the full set was active somewhere.

SMILES	VLA-4 inh	RPL19A TOR yeast	LAP4 TOR yeast	CIT2 TOR yeast	MEP2 TOR yeast	AGP1 TOR yeast
Cc1ccc(SCCCn2cncn2)cc1	17	45*[may fluoresce violet]	86	?	320*[may fluoresce violet]	21
O=C(CCS(=O)(=O)c1ccc(Br)s1)NC1CCCCCC1	-2	61	74	?	448*[may fluoresce violet]	23
O=C(/C=C/c1ccc(Cl)cc1)Nc1cc(S(=O)(=O)N2CCOCC2)ccc1N1CCOCC1	-9	99	84	97	93	90
Cc1cccc(/C(N)=N/OC(=O)C23CC4CC(CC(C4)C2)C3)c1	22	93	119	154*	87	54
COc1ccc(OC)c(CNC(=O)C2CCCN(S(=O)(=O)N3CCC(C)CC3)C2)c1 (configuration not stated)	-3	14*[may fluoresce violet]	74	?	152	?
COc1ccccc1-c1nc(S(=O)(=O)c2ccccc2)c(N2CCOCC2)o1	-11	96	94	95	94	95
COCCOC(=O)c1c(NC(=O)CN2CCc3ccccc32)sc(C(N)=O)c1C	-5	101	101	101	105	100
CCC(=O)Nc1nnc(S(=O)(=O)N(CC)c2cc(C)cc(C)c2)s1	-2	116	101	102	111	111
COc1ccc(NC(=O)CSc2nnc(NC(=O)C3CCC3)s2)c(OC)c1	10	46*[may fluoresce violet]	90	?	199*[may fluoresce violet]	?
Clc1ccc(OCCn2cnc3ccccc32)c(Cl)c1	18	89	155*	69	95	90
CC(=O)Nc1ccc(S(=O)(=O)NC(CC(=O)NCCC2=CCCCC2)C(C)C)cc1 (configuration not stated)	2	85	282*	101	211*	152*
O=C(NCCSc1ccccc1)c1ccc(Br)cc1	-6	96	114	77	93	88
O=C(Nc1nc(-c2ccccn2)cs1)c1ccc(Cl)s1	-13	69	312*[may fluoresce violet]	?	233*[may fluoresce violet]	22
NC(=O)C[C@H](NC(=O)c1ccc(Cl)cc1)C(=O)OCc1ccccc1	4	102	99	107	102	99
Nc1nonc1-c1noc(-c2ccccc2Br)n1	1	45*[may fluoresce violet]	108	?	261*[may fluoresce violet]	26
CCCCc1ccc(N2C(=NC(=O)C3CCCO3)SC3CS(=O)(=O)CC32)cc1 (configuration not stated)	4	96	91	108	94	98
CCCN1C2=NS(=O)(=O)CCN2c2ccccc21	1	·	85	?	260*[may fluoresce violet]	31
Cc1cc(=O)[nH]c(SCc2csc(-c3ccccc3)n2)n1	5	60	94	?	298*[may fluoresce violet]	24
COc1ccc(-c2nnc(SCC(=O)Nc3ccc(C(=O)O)cc3)n2-c2ccc(Cl)cc2)cc1	21	39*[may fluoresce violet]	92	?	643*[may fluoresce violet]	30
CCc1c(C)c2ccc(OCC(=O)NCC3CCC(C(=O)O)CC3)c(C)c2oc1=O (configuration not stated)	8	98	108	95	96	99
C1CCN(c2nc(N3CCCCC3)nc(N3CCNCC3)n2)CC1	-6	92	99	?	218*[may fluoresce violet]	82
COC(=O)Cn1c2ccccc2c2nc(=O)cc(C)n21	-1	94	97	94	96	100
COc1cc2c(=O)n(CCCC(=O)NCC3CCCO3)c(=O)n(CC(=O)c3ccc(F)cc3)c2cc1OC (configuration not stated)	-3	96	91	90	?	95
Cc1occc1C(=O)NC(C)C12CC3CC(CC(C3)C1)C2 (configuration not stated)	11	86	95	89	98	86
Cc1nnc(NC(=O)c2nc(S(=O)(=O)Cc3ccccc3)ncc2Cl)s1	-18	102	168*	112	111	113
SMILES	VLA-4 inh	RPL19A TOR yeast	LAP4 TOR yeast	CIT2 TOR yeast	MEP2 TOR yeast	AGP1 TOR yeast
COc1cccc(N2CCN(c3ccc4nnc(CCC(=O)Nc5ncccc5C)n4n3)CC2)c1	2	98	97	107	111	99
CCOc1ccc(N(CC(=O)NCc2ccc(OC)cc2)S(C)(=O)=O)cc1	-2	102	92	112	108	95
COc1ccc(N(CC(=O)NCc2ccc(F)cc2)C(=O)CCC(=O)Nc2ccccn2)cc1	3	94	90	94	92	89
O=C(NCc1ccc(F)cc1)C(c1ccco1)N(C(=O)c1csnn1)C1CC1 (configuration not stated)	-8	34*[may fluoresce violet]	61	?	219*[may fluoresce violet]	?
CC(=O)NC(NC(C)=O)c1ccc(N(C)C)cc1	1	39*[may fluoresce violet]	105	?	219*[may fluoresce violet]	26
COc1ccc(-c2cc(C(=O)N3CCN(C(c4ccccc4)c4ccccc4)CC3)no2)cc1	0	41*[may fluoresce violet]	85	?	201*[may fluoresce violet]	?
C/C(=N\NC(=O)c1ccc(Cl)c(Cl)c1)c1ccccn1	23	137	285*	109	133	109
CC(C)(C)c1cc(C(=O)Nc2cccnc2)cc(C(=O)Nc2cccnc2)c1	6	106	105	105	121	105
Cc1cccc(-n2nnc(C(=O)NCc3ccco3)c2N)c1	0	18*[may fluoresce violet]	?	?	?	?
C/C(=N/NC(N)=S)c1cc2ccc(O)cc2oc1=O	-1	20*[may fluoresce violet]	81	?	?	?
Clc1cnc(N/N=C/c2ccco2)c(Cl)c1	13	105	102	102	98	105
CCOc1ccccc1NC(=O)COC(=O)COc1c(Cl)cc(Cl)c2ccc(C)nc12	8	96	104	95	93	104
Cc1cc(C)c(S(=O)(=O)N2CCC(C(=O)NCc3ccncc3)CC2)c(C)c1	-1	102	85	95	96	87
N=c1c(C(=O)NCC2CCCO2)cc2c(=O)n3ccccc3nc2n1Cc1ccccc1Cl (configuration not stated)	41	38*[may fluoresce violet]	46	?	258*[may fluoresce violet]	?
COc1ccccc1S(=O)(=O)CC(O)COc1ccccc1Cl (configuration not stated)	-1	95	107	150*[may fluoresce green]	116	118
c1ccc(CSc2ccc(-c3ccccn3)nn2)cc1	-2	91	155*	83	109	93
CC1CCCC(C(=O)OCc2ccccc2)N1 (configuration not stated)	-12	100	92	89	102	105
Cc1c(C)c2ccc(OCC(=O)Nc3cccnc3)cc2oc1=O	0	15*[may fluoresce violet]	70	?	182*[may fluoresce violet]	?
CCOc1ccc(Oc2c(/C=N/NC(N)=O)c(C)nn2-c2ccccc2)cc1	6	101	87	104	100	99
